EPAC1 agonist – human EPAC1 agonism, validation; O95398; EPAC1 Rap1b BODIPY-GDP exchange, fluorescence; Potency, µM, inactives show max response, positive = active, hits mostly activators; hit rate 1% among 16,000; note: nearly all actives have a fitted effect of over 70% in size
EPAC2 antag – human EPAC2 antagonism, validation. Q8WZA2. EPAC2 Rap1B BODIPY-GDP exchange, fluorescence. Potency, µM (titrated, usually from 112 µM), for inactives: at the top dose activity, negative = inhibition, usual class: inhibitors. hit rate 1.7% among 16,000. AID 1645886;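 note: 100% = activation by cAMP agonist control; nearly all actives have a fitted effect of over 40% in size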
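Normalized against a 6.5 mM cAMP agonist control, compounds were tested on 100 nM EPAC2 exchanging Rap1B-bound BODIPY-GDP (250 nM) for 50 uM GDP. Fluorescence drop (ex 480, em 540 nm) was tracked at room temperature over 30 min at 5-min intervals.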
* marks the source's active call; other numbers are inactive results; i = inactive; ? = inconclusive; ! = repeats disagree; [ ] = dose if it differs, or a comment. Only some compounds are listed: those with a hit (about 2.9% of all), similar ones and a draw of the others. Calls come from the whole dose curve; as a rule, active = well fitted curve in the direction sought with a large enough effect; inconclusive = small, poorly fitted or top-dose-only effect, or another doubt; inactive = no such curve, though single readings can be large; an effect the other way counts as inactive or inconclusive. Unless noted, % is set by controls: 0 for no effect and ±100 for the full control effect; potency is the fitted concentration of half-maximal effect.

SMILES	EPAC1 agonist	EPAC2 antag
COC(=O)C1=C(C)NC(C)=C(C(=O)OCCCN2CCC(c3ccccc3)(c3ccccc3)CC2)C1c1cccc([N+](=O)[O-])c1 (stereo not given)	112µM*!	-8.9%
CC(=O)N1CCN(c2ccc(OCC3CO[C@@](Cn4ccnc4)(c4ccc(Cl)cc4Cl)O3)cc2)CC1 (stereo not given in full)	?	35.5µM*
N[C@H](C(=O)O)[C@@H](O)c1ccc(O)c(O)c1	?	79.4µM*
O=c1c(-c2cc(F)cc(F)c2)nc2cncnc2n1Cc1ccccc1Cl	?	-12.9%
CN(C)Cc1ccccc1-c1nc(N2CCOCC2)c2ccccc2n1	3.0%	-4.0%
CC[C@@]1(O)C[C@H](O[C@H]2C[C@H](N(C)C)[C@H](O[C@H]3C[C@H](O)[C@H](O[C@H]4CCC(=O)[C@H](C)O4)[C@H](C)O3)[C@H](C)O2)c2c(cc3c(c2O)C(=O)c2c(O)cccc2C3=O)[C@H]1C(=O)OC	18.3%	24.9%
COC(=O)c1c(Cl)c(Cl)c(C(=O)OC)c(Cl)c1Cl	?	-21.8%
CCCCCCCCCCCCCCCC[n+]1ccc(C)cc1	-15.0%	?
CC(=O)N[C@@H](CSC/C=C(\C)CCC=C(C)C)C(=O)O	-7.8%	-14.1%[11.4 µM]
O=C(CCN1CCN(CCO)CC1)N1c2ccccc2Sc2ccc(C(F)(F)F)cc21	13.3%	6.6%
O=C(C[n+]1cccc(Br)c1)c1ccc(I)cc1	8.1%	-4.4%
CCCCC[C@H](O)CC(=O)CCc1ccc(O)c(OC)c1	-9.0%	-28.5%[151 µM]
Cc1[nH]c2c(F)cccc2c1CC(=O)NCCN1Cc2ccccc2OC(C)C1 (stereo not given)	7.1%	-32.1%
Oc1ccc(Cl)cc1Sc1cc(Cl)ccc1O	-30.4%	50.1µM*
O=c1c(-c2ccc(F)c(F)c2)nc2cncnc2n1Cc1ccccc1Cl	100µM*	?
Cc1csc(CN(C)C(=O)c2sc3ncnc(NCC4CCCO4)c3c2C)n1 (stereo not given)	-2.7%	-17.7%
O=c1c(O)c(-c2ccccc2)oc2cc(O)cc(O)c12	6.0%	?
COc1cccc(C2(CC(=O)N3CCCOc4c(cccc4OC)C3)CC(=O)N(C)C2=O)c1 (stereo not given)	-10.6%	?
O=C(c1csnn1)N1CCC2(CC1)CN(c1cccc(-c3ccccc3)c1)C2	100µM*	?
O=C1c2ccccc2C(=O)c2c(O)ccc(O)c21	-22.9%	57.3%
COc1ccc(OC)c(-c2cc(Cl)c3c(c2)CC(CNC(=O)C(C)N2CCOCC2)O3)c1 (stereo not given)	-7.0%	-25.5%
CSc1nnc(CCNC(=O)c2ccc(-c3cccc(F)c3)cc2)n1-c1ccc(F)cc1	-8.9%	-26.1%
CC(=O)[C@]1(O)Cc2c(O)c3c(c(O)c2[C@@H](O[C@H]2C[C@H](N)[C@H](O)[C@H](C)O2)C1)C(=O)c1c(O)cccc1C3=O	112µM*	i
CCC(=O)O[C@]1(C(=O)CCl)[C@@H](C)C[C@H]2[C@@H]3C[C@H](F)C4=CC(=O)C=C[C@]4(C)[C@@]3(F)[C@@H](O)C[C@@]21C	10.9%	?
Cc1noc(C)c1CC(=O)NCC1Cc2cc(-c3cccc(OC(F)(F)F)c3)ccc2O1 (stereo not given)	-12.9%	?
SMILES	EPAC1 agonist	EPAC2 antag
Cc1oc(-c2ccccc2NC(=O)C2CCC2)nc1CNC(=O)c1cccc(C(F)(F)F)c1	13.3%	-36.2%
Cc1cc(OCCOCC[N+](C)(C)Cc2ccccc2)ccc1C(C)(C)CC(C)(C)C	-18.0%	?
COc1ccc(C(=O)NCCN2Cc3cc(C)ccc3OC(C)C2)c(OC)n1 (stereo not given)	-7.1%	-32.1%
COc1cccc(CN2CCCC(c3nc(-c4ccncc4)ncc3-c3ccccc3)C2)c1O (stereo not given)	7.8%	-27.2%
COC(=O)N1CCC2(CC1)CCN(c1cccc(-c3ccccc3)c1)CC2	100µM*	-29.0%
CC(=O)[C@]1(O)Cc2c(O)c3c(c(O)c2[C@@H](O[C@H]2C[C@H](N)[C@H](O)[C@H](C)O2)C1)C(=O)c1ccccc1C3=O	39.8µM*	i
CN1CCN(CCCN2c3ccccc3Sc3ccc(C(F)(F)F)cc32)CC1	-1.9%	56.2µM*!
CN1CCN(c2ncc3nc(-c4cccs4)c(=O)n(CCc4ccccc4)c3n2)CC1	112µM*	46.4%
COc1cccc2c1C(=O)c1c(O)c3c(c(O)c1C2=O)C[C@@](O)(C(=O)CO)C[C@@H]3O[C@H]1C[C@H](N)[C@H](O[C@@H]2CCCCO2)[C@H](C)O1	21.9%	135.7%
O=C(C[n+]1ccc2ccccc2c1)c1ccc(F)cc1	3.9%	?
Cc1ccc(CN2C[C@H](Sc3ccccn3)C[C@H]2C(=O)Nc2ccc3sc(C)nc3c2)c(C)c1	1.0%	-19.0%
C#CCN(Cc1nc(N2CCOCC2)c2ccc(Cl)cc2n1)Cc1ccco1	4.9%	50.1µM*
COc1ccc(/C=C/C(=O)c2ccc(OC)cc2OC)cc1	14.2%	15.8µM*
c1ccc(Nc2nc(-c3ccc4c(c3)OCO4)nc3ccccc23)cc1	100µM*	-26.2%
c1cc2c3c(c1)CCC[N+]3(C1CCCCC1)CCC2	?	-33.6%
COc1ccccc1C1CN(CC(=O)N2CCC(N3CCOCC3)CC2)Cc2ccccc2O1 (stereo not given)	-17.1%	-1.8%
C#C[C@]1(O)CC[C@H]2[C@@H]3CCc4cc(O)ccc4[C@H]3CC[C@@]21C	-37.3%	-19.6%
